Assays:
Conditions in all cases: concentration: 1 μM, replicates: in singlicate; n = 1
CDC2L2 = test system: CDC2L2
CDC2L5 = test system: T1, CDC2L5
T1 construct: gene CDK13

CDK11 = test system: T2, CDK11
T2 construct: gene CDK19

CDK2 = test system: CDK2
CDK3 = test system: CDK3
CDK4-cyclinD1 = test system: CDK4-cyclinD1
CDK4-cyclinD3 = test system: CDK4-cyclinD3
CDK4 = test system: CDK4
CDK5 = test system: CDK5
CDK7 = test system: CDK7
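Also: KINOMEscan kinase panel screen.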

Compound	%Inh (CDC2L2) [%]	%Inh (CDC2L5) [%]	%Inh (CDK11) [%]	%Inh (CDK2) [%]	%Inh (CDK3) [%]	%Inh (CDK4-cyclinD1) [%]	%Inh (CDK4-cyclinD3) [%]	%Inh (CDK4) [%]	%Inh (CDK5) [%]	%Inh (CDK7) [%]
COc1cc(Nc2nccc(-c3c(-c4cccc(NC(=O)c5c(F)cccc5F)c4)nn4ncccc34)n2)cc(OC)c1OC [GSK327238]	15	0	0	0	4	0	97.4	21	0	0
CNC(=O)c1ccccc1Nc1nc(Nc2ccc(N3CCOCC3)cc2)ncc1Cl.Cl [GSK1576028]	20	0	0	39	31	47	45	28	29	96.6
O=C(Nc1n[nH]c2cc(-c3ccoc3)ccc12)C1CC1 [SB-738481]	0	29	0	76	51	14	3	0	17	71
O=C(Nc1cccc(-c2nn3ccccc3c2-c2ccnc(Nc3cccc(C(F)(F)F)c3)n2)c1)c1c(F)cccc1F [GSK292658]	0	99.3	0	0	1	0	0	0	0	6
CCS(=O)(=O)c1ccc(OC)c(Nc2nccc(-c3c(-c4cccc(NC(=O)c5c(F)cccc5F)c4)nn4ncccc34)n2)c1 [GSK326180]	15	0	11	0	7	0	12	0	0	0
COc1cc2c(cc1OCCN1CCNCC1)ncc1c3ccc(C#N)cc3[nH]c21	0	8	24	0	17	31	0	6	3	99.7
CCn1c(-c2nonc2N)nc2c(C#CC(C)(C)O)nc(OC[C@H](N)c3ccccc3)cc21 [GSK943949]	0	2	0	0	0	0	8	0	9	5
O=C(Nc1ccccc1F)NC1CCN(c2ccnc(Nc3ccc(F)cc3)n2)CC1 [GSK1379800]	34	0	9	0	0	2	0	28	0	0
Cl.Cl.NCC(NC(=O)c1cc(-c2ccccc2)c(-c2ccnc3[nH]ccc23)s1)c1ccccc1 (stereo not drawn) [GSK1321561]	11	0	8	0	8	0	0	27	0	0
c1ccc(-c2cnc3nccnn23)cc1 [AH20685]	18	0	0	0	2	0	0	0	0	0
Cc1ccc(S(=O)(=O)Nc2ccc(Nc3nccc(Nc4cccc5[nH]ncc45)n3)cc2)cc1 [GSK581271]	0	0	0	21	17	0	0	15	0	0
COC(=O)Nc1nc2ccc(Oc3ccc(NC(=O)Nc4cc(C(F)(F)F)ccc4F)cc3)cc2n1C.Cl [GW692089]	10	0	43	0	0	46	0	26	0	69
NCCCC(NC(=O)c1cc(Br)c(-c2ccnc3[nH]ccc23)s1)c1ccccc1.O=C(O)C(F)(F)F.O=C(O)C(F)(F)F (stereo not drawn) [GSK1287544]	0	0	45	0	10	0	2	5	6	4
Cc1ccc(C(=O)Nc2ccc(Nc3ccnc4cc(-c5nccs5)ccc34)cc2O)cc1.Cl [GW494702]	0	0	0	94.4	8	39	0	43	0	9
Cn1cc(-c2[nH]c3cc(NC(=O)[C@H](N)C4CCCCC4)cc4c3c2C=NNC4=O)cn1	6	0	15	8	0	0	0	0	11	41
Nc1ncc(-c2cccnc2)c2scc(-c3ccc4c(c3)CCN4C(=O)Cc3ccccc3)c12 [GSK683281]	8	0	45	0	21	0	0	14	9	0
C[C@@H](Oc1cc(-n2cnc3cc(-c4ccnc(NCCS(C)(=O)=O)c4)ccc32)sc1C(N)=O)c1ccccc1Cl [GSK907232]	5	0	20	13	16	0	0	0	0	0

Compound	%Inh (CDC2L2) [%]	%Inh (CDC2L5) [%]	%Inh (CDK11) [%]	%Inh (CDK2) [%]	%Inh (CDK3) [%]	%Inh (CDK4-cyclinD1) [%]	%Inh (CDK4-cyclinD3) [%]	%Inh (CDK4) [%]	%Inh (CDK5) [%]	%Inh (CDK7) [%]
Nc1ncnc2c1nc(-c1ccccc1)n2-c1ccccc1 [SKF-97293]	5	48	7	12	13	21	0	21	3	41
COc1cc(Nc2nccc(-c3c(-c4cccc(NC(=O)c5c(F)cccc5F)c4)nn4ccccc34)n2)cc(OC)c1OC [GSK323521]	14	0	96.9	20	21	0	0	7	28	0
Cc1ccc(F)c(C(=O)Nc2cccc(-c3nn4ccccc4c3-c3ccnc(Nc4cccc(F)c4)n3)c2)c1F [GSK361061]	23	0	14	11	17	0	0	3	4	0
CN1CCN(CCCNc2nccc(-c3c(-c4ccc(F)cc4)nn4cc(C(F)(F)F)ccc34)n2)CC1 [GW621581]	0	0	0	0	0	0	0	0	0	0
CSc1cccc2c(-c3ccncn3)c(-c3ccc(F)cc3)nn12 [GW514786]	17	0	8	11	9	13	0	15	0	2
COc1cc(Nc2nccc(N3CCC(NC(=O)Nc4cccc(C(C)=O)c4)C3)n2)cc(OC)c1OC (stereo not drawn) [GSK1379753]	14	0	16	0	11	0	0	0	0	0
Cc1cccc(Nc2nc(N[C@H]3CCNC3)ncc2C(N)=O)c1.Cl [GSK2197149]	74	0	0	0	0	0	1	0	0	52
COc1ccc(-c2coc3ccc(-c4nnc(SCc5ccc(OC)c(C(F)(F)F)c5)o4)cc23)cc1	17	0	57	1	0	2	0	0	14	0
COCCOCCOc1cc2ncc3c4ccc(C#N)cc4[nH]c3c2cc1OC	19	0	0	12	15	0	39	0	7	99.7
Cl.c1ccc(-c2ccc3c(Nc4ccc5[nH]ccc5c4)ccnc3c2)nc1 [GW440138]	7	0	4	0	0	27	0	35	0	0
Cl.Cl.NCC(C(=O)Nc1cc(Br)c(-c2ccnc3[nH]ccc23)s1)c1ccccc1 (stereo not drawn) [GSK1269851]	4	0	17	0	5	0	2	15	0	24
COc1cccc(C(=O)Nc2cccc(Oc3ccc4nc(NC(=O)C5CC5)cn4n3)c2)c1	17	2	8	0	0	1	0	0	0	0
O=C(Nc1cccc(Oc2ccc3nc(NC(=O)C4CC4)cn3n2)c1)c1ccccc1C(F)(F)F	14	25	1	0	21	24	0	0	0	0
O=C(Nc1cccc(-c2nn3ncccc3c2-c2ccnc(Nc3ccccc3)n2)c1)c1c(F)cccc1F [GSK198271]	18	0	0	0	8	0	0	0	0	0
CCc1ccc(-c2ccc3c(c2)-c2c(cnn2C)S(=O)(=O)N3C)cc1	0	20	7	0	0	3	3	0	0	6
CC(C)(C)c1ccc2nccc(Nc3cccc(O)c3)c2c1 [GW856795]	0	36	17	0	0	55	0	32	0	1

Reference: paper PMC5540273 (PLoS ONE, 2017)
